Several values for one entry are separate records, joined by “and”; a condition that tells them apart may be missing. Identical values can stand only once.
What was measured:
[1] = molecular target: Bromodomain-containing protein 4 (Homo sapiens) (UniProt O60885); details: Compound concentration 20.0 uM, Protein concentration 2.0 uM, Result type QC Liability
[2] = molecular target: T1, Transcription intermediary factor 1-alpha (Homo sapiens) (UniProt O15164); details: Compound concentration 20.0 uM, Protein concentration 2.0 uM, Result type QC Liability
T1 sequence (whole entry): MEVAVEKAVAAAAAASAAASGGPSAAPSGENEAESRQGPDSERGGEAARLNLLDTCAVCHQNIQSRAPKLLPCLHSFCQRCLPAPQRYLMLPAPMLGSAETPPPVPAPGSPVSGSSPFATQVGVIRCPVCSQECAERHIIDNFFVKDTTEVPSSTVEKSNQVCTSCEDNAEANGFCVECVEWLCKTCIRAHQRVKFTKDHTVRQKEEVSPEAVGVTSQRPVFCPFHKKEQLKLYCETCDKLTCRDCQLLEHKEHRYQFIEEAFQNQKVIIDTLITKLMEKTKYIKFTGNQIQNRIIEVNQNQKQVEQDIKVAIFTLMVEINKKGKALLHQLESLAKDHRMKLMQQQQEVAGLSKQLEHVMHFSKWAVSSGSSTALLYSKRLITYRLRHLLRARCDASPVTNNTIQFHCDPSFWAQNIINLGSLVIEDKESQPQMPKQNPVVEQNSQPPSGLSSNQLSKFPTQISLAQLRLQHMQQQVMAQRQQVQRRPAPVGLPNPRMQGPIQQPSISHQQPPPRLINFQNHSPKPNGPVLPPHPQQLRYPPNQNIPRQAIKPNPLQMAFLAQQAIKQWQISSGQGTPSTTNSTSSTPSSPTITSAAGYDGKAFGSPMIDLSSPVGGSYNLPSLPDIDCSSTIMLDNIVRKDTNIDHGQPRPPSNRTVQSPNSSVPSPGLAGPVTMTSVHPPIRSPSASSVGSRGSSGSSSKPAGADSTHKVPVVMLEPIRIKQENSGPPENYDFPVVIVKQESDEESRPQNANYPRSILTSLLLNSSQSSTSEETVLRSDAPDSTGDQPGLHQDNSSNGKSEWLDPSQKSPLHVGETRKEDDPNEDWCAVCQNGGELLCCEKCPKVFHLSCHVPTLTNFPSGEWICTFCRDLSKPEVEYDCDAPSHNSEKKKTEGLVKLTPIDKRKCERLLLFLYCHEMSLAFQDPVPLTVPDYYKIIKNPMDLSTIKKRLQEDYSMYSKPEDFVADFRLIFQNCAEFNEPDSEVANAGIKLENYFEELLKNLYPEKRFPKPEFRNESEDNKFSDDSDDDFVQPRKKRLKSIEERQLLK

SMILES	ΔTm [1]	ΔTm [2]
CO[C@H]1C[C@@H]2CC[C@@H](C)[C@@](O)(O2)C(=O)C(=O)N2CCCC[C@H]2C(=O)O[C@H]([C@H](C)C[C@@H]2CC[C@@H](O)[C@H](OC)C2)CC(=O)[C@H](C)/C=C(\C)[C@@H](O)[C@@H](OC)C(=O)[C@H](C)C[C@H](C)/C=C/C=C/C=C/1C	-2.02 °C	-0.81 °C
N#CC[C@H](C1CCCC1)n1cc(-c2ncnc3[nH]ccc23)cn1	-0.65 °C	-1.72 °C
O=C(O)[C@]1(Cc2cccc(Nc3nccs3)n2)CC[C@@H](Oc2cccc(Cl)c2F)CC1	0 °C	-1.24 °C
CCn1c(-c2nonc2N)nc2ccccc21	-0.33 °C	-1.27 °C
N=C(N)NCCC[C@H](NC(=O)CC1(CC(=O)N2CCN(C(c3ccccc3)c3ccccc3)CC2)CCCC1)C(=O)NCc1ccccc1	-0.62 °C	-1.18 °C
CC(C)(c1ccc(OCc2cccc(COc3ccc(C(=N)N)cc3)c2)cc1)c1ccc(O[C@@H]2O[C@H](C(=O)O)[C@@H](O)[C@H](O)[C@H]2O)cc1	0.58 °C	-5.37 °C
CC(=O)c1ccc2c(c1)/C(=C(/NC1CCN(C)CC1)c1ccc3c(c1)OCO3)C(=O)N2	-0.52 °C	0.21 °C
CCC(C)(C)CC[C@H](NC(=O)N1CCOCC1)C(=O)NC1(C#N)CCN(C)CC1	-0.41 °C	0.53 °C
COCCOCn1c(S(C)(=O)=O)nc2c1c(=O)n(C)c(=O)n2C	-12.2 °C	0.18 °C
CC(C)(C)OC(=O)CN1C(=O)c2c(OCC(=O)O)cccc2Oc2ccc(C(F)(F)F)cc21	0 °C	0.32 °C
COc1cc(-c2cc([C@H](O)C3CC3)n3ncnc(N)c23)ccc1CO	0.22 °C	0.24 °C
CNC(=O)c1nnc(NC(=O)C2CC2)cc1Nc1cccc(-c2ncn(C)n2)c1OC	-2.45 °C	-4.06 °C
Cc1cc(OC2CCS(=O)(=O)CC2)cc(C)c1-c1cccc(COc2ccc(CCC(=O)O)c(F)c2)c1	-5.08 °C	-3.73 °C
COc1cc2c(NC3CCN(C(C)C)CC3)nc(C3CCCCC3)nc2cc1OCCCN1CCCC1	-2.43 °C	-2.96 °C
CC(C)S(=O)(=O)c1ccccc1Nc1nc(N[C@@H]2CCCN(CCCCCCCNC(=O)COc3cccc4c3C(=O)N(C3CCC(=O)NC3=O)C4=O)C2)ncc1Cl (some centres not stated)	1.89 °C	0 °C
CCn1c(=O)c2c(C)c(C(=O)N3CCC(O)CC3)sc2n(CCC(F)(F)F)c1=O	-12.7 °C	0.23 °C

SMILES	ΔTm [1]	ΔTm [2]
CCN1CCN(Cc2ccc(Nc3ncc(F)c(-c4cc(F)c5nc(C)n(C(C)C)c5c4)n3)nc2)CC1	-1.43 °C	-2.28 °C
CCC(F)(F)c1cc(N2CCC(S(C)(=O)=O)CC2)nc2sc(C(N)=O)c(N)c12	-3.68 °C and -1.82 °C and -0.22 °C	0.36 °C and -3.9 °C and -0.99 °C
CN1CCc2cc(Nc3ncc(C(F)(F)F)c(NCc4cc[nH]n4)n3)ccc2C1	-1.83 °C	-1.85 °C
COc1cc(C(N)=O)nc(-c2cccc(C#C[C@]3(O)CCN(C)C3=O)c2)c1	-0.77 °C	-0.62 °C
C1=Cc2ccccc2C(=C2CCN(CCCCc3nnn[nH]3)CC2)c2ccccc21	-12.7 °C	-0.3 °C
O=C(O)CCCc1cc2cc(Cl)ccc2n1S(=O)(=O)c1ccc2ncsc2c1	-3.71 °C	-1.33 °C
CCN1C(=O)N(c2c(F)c(OC)cc(OC)c2F)Cc2cnc3[nH]c(CN4CCOCC4)cc3c21	-1.4 °C	-3.85 °C
COc1ccc(CC[C@@H](OC(=O)[C@@H]2CCCCN2C(=O)[C@H](c2cc(OC)c(OC)c(OC)c2)C2CCCCC2)c2cccc(OCCN3CCOCC3)c2)cc1OC	-4.68 °C	-1.51 °C
CC1(C)Cc2nc(C3CCCC3)c([C@@H](F)c3ccc(C(F)(F)F)cc3)c(C3CCCCC3)c2[C@@H](O)C1	0.17 °C	0.34 °C
Cc1cc(CN)cc(C)c1-c1ncn(C)c1-c1ccnc2cc(F)ccc12	-0.64 °C	0.17 °C
COc1cc(C(=O)NCCOCCOCCOCC(=O)N[C@H](C(=O)N2C[C@@H](O)C[C@H]2C(=O)NCc2ccc(-c3scnc3C)cc2)C(C)(C)C)ccc1Nc1ncc(C(F)(F)F)c(Oc2cccc3c2C(=O)CC3)n1	0.11 °C	2.2 °C
CN1C(=O)c2c(nn(Cc3ccc(-c4cccc(F)n4)cc3)c2Nc2ccccc2)N2C1=N[C@@H]1CCC[C@@H]12	1.34 °C	0.8 °C
CCCCCCCC/C=C\CCCCCCCC(=O)NCCO	-1.73 °C	-2.56 °C
O=C1CCCN1CCNc1nc(Nc2ccc(Cl)c(Cl)c2)ncc1C(F)(F)F	-2.43 °C	-1.81 °C
COc1cccc(-c2c(C)c(Cc3c(F)cccc3C(F)(F)F)c3n(c2=O)[C@@H]([C@@H](N)c2ccccc2)CS3)c1F	-3.06 °C	0.28 °C

Source: ChEMBL document CHEMBL5308504, “Tm Shift (DSF) assay results for EUbOPEN Chemogenomics Library” (2023)
